# High-throughput results from PubChem BioAssay.
# Many of the other results were omitted from the sample, so hits are more common in it than they were.
# Giardia FBPA inh – Giardia lamblia aldolase inhibition. purified Giardia FBPA. Potency, µM (series often up to 59.6 µM), for the others: at the top dose activity, negative = inhibition, actives largely listed as inhibitors. 290,000 tested, 0.71% active; further: nearly all actives have a fitted effect of over 55% in size
# Target sequence (A8B2U2 whole entry, looked up): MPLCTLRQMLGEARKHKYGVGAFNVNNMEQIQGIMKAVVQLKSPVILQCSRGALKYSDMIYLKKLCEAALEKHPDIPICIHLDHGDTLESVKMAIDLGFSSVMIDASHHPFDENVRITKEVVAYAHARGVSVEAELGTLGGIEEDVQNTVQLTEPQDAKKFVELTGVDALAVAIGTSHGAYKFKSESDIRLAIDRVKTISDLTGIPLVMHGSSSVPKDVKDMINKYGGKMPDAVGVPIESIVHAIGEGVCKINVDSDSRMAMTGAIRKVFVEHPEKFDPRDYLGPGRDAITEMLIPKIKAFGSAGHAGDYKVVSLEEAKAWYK
#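 40 nM FBPA preincubated 10 min at RT with compound (up to 57.5 uM final), then substrate plus GAPDH/TPI/NAD/arsenate coupling and diaphorase/resazurin added. Fluorescence read after 20 min at RT, 525/598 nm.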
# Cruzain noTriton – inhibitors of Trypanosoma cruzi cruzain without detergent; P25779; purified cruzain, Z-FR-AMC fluorescence, no detergent; 200,000 tested, 2.3% active; Potency, µM, for the others: max response, negative = inhibition, actives largely listed as inhibitors;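 further: plate controls were enzyme without inhibitor for no effect and buffer without enzyme for full effect; nearly all actives have a fitted effect of over 40% in size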
# Target sequence (P25779 123-467 limits assumed): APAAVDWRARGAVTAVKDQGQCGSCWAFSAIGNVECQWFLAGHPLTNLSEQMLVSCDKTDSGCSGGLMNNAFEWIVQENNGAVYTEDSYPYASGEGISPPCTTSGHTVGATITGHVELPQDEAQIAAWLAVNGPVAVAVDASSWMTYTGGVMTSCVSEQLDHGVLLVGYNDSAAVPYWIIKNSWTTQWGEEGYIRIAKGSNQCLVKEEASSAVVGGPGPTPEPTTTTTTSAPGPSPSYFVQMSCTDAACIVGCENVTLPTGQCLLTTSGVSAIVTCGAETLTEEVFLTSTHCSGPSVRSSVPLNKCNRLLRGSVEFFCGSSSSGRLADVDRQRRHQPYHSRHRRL
#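 Detergent-free condition (0.00005% Triton X-100) in acetate buffer pH 5.5 with DTT. 1.5 nM enzyme and compound were pre-mixed 15 min, then 2 uM Z-FR-AMC substrate added; reaction progress from fluorescence change between first and third reads (60 s).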
# Cruzain inh Det – inhibitors of Trypanosoma cruzi cruzain with detergent; P25779; purified cruzain, Z-FR-AMC fluorescence, 0.01% Triton; Potency, µM, without a hit: max response, negative = inhibition, most hits filed as inhibitors; 200,000 tested, 0.43% active; AID 1478;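 further: plate controls were neutral wells for no effect and buffer without enzyme for full effect; nearly all actives have a fitted effect of over 40% in size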
#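 Compounds were screened in titration against cruzain (1.5 nM) with 0.01% Triton X-100 to counter colloidal aggregation. Activity was the AMC fluorescence increase over 60 s after adding 2 uM Z-FR-AMC at pH 5.5.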
# Active calls of the source: *; ? = inconclusive; nt = no result given; [ ] = remark or other dose. The call rests on the fitted dose curve; in most records, active means well fitted curve in the direction sought with a large enough effect; inconclusive means small, poorly fitted or top-dose-only effect, or another doubt; inactive means no such curve, though single readings can be large; an effect the other way counts as inactive or inconclusive. Unless noted, on the % scale 0 is the no-effect control and ±100 the full control effect; potency means the concentration at half of the fitted maximal effect.
SMILES,Giardia FBPA inh,Cruzain noTriton,Cruzain inh Det
CNC(=O)c1[nH]cnc1C(=O)Nc1ccccc1C,-17%,-6%,2%
c1ccc2c(c1)Cc1cc3cc4c(cc3nc1-2)OCO4,?,-1%,-14%
O=C(Nc1cc(Sc2ccccn2)cc([N+](=O)[O-])c1)c1ccc(Cl)cc1,-15%,13µM*,4%
O=C(Cn1cc(C(=O)c2cccs2)c2ccccc21)Nc1ccc(Br)cc1,nt,?,-5%
Cc1cc(C)c(S(=O)(=O)Nc2ccc3c(c2)CCC3)c(C)c1,-18%,-8%,-8%
CCN(c1ccccc1)c1cc(C)nc2nc(C)nn12,-6%,3%,-4%
C/C(=N\NC(=O)c1ccc([N+](=O)[O-])c(C)c1)c1ccccc1Cl,-5%,15%,-2%
CCN(CCCNC(=O)c1ccc(Sc2ccc(Cl)cc2)c(NC(C)=O)c1)c1cccc(C)c1,nt,12%,1%
CCOc1cccc(C(=O)Nc2nc(-c3ccc(S(=O)(=O)N4CCOCC4)cc3)cs2)c1,-4%,?,-7%
C=CCNC1=C2C[C@@H](C)C[C@H](OC)[C@H](O)[C@@H](C)/C=C(\C)[C@H](OC(N)=O)[C@@H](OC)/C=C/C=C(\C)C(=O)NC(=CC1=O)C2=O,?,4%,-3%
CSc1ccc(CN(C)CC(=O)Nc2c(F)cccc2F)cc1,20µM*,nt,nt
O=C(NCc1ccco1)c1ccc2c(c1)N(Cc1c(F)cccc1Cl)C(=O)c1ccccc1S2,nt,?,-3%
CO[C@H]1COC(=O)[C@H](C)COC(=O)[C@H](C)NC(=O)C/C=C\[C@H]1C,0%[12.9 µM],nt,nt
COC(=O)CC1C(=O)NCCN1C(=S)Nc1ccccc1 (stereo not given),-3%,5%,-1%
CCOC(=O)C1CCN(c2nc3c(S(=O)(=O)c4ccccc4)nnn3c3ccsc23)CC1,nt,4%,-10%
Cc1ccc(NC(=O)CC2C(=O)OCC3CCCCN32)cc1Cl (stereo not given),-4%,3%,-1%
CCCCCCCCCCCC,0%,nt,nt
Cc1ccc(NC(=O)N2CCc3c(sc4c3CCCC4)C2c2ccccc2)cc1F (stereo not given),nt,7.9µM*,-1%
Nc1nnnn1CC(=O)N/N=C/c1cccs1,0%,nt,nt
O=C(NCc1cccnc1)[C@@H]1[C@@H](C(=O)O)[C@H]2CC[C@@H]1O2,nt,-8%,1%
Nc1sc2c(c1C(=O)c1ccccc1)CCCC2,-7%,-24%,-8%
CCc1ccc(-c2c(C)sc(NC(=O)C3CCC3)c2C#N)cc1,-4%,16µM*,0%
CCc1ccc(Cn2c(CNS(=O)(=O)c3ccc(F)c(Cl)c3)nc3cccnc32)cc1,nt,-13%,-2%
CC1=C(C(=O)O)N2C(=O)[C@@H](NC(=O)[C@@H](N)c3ccccc3)[C@@H]2SC1,-27%[21.7 µM],-2%,-4%
c1ccc2c(c1)OCC(C1=NCCN1)O2 (stereo not given),-7%,3%,6%
SMILES,Giardia FBPA inh,Cruzain noTriton,Cruzain inh Det
O=C(CSc1nnc(-c2ccco2)o1)c1ccc(F)c(F)c1,1%,-3%,4%
CCOc1ccc(C(=O)c2c(N)c(-c3nc(-c4ccc(OCC)cc4)cs3)c3ccccn23)cc1,nt,-19%,-2%
CC(=Nc1ccccc1N)c1c(C)cc(=O)n(O)c1O,16µM*,nt,nt
CCOc1ccc(-c2nnc(SCC(=O)Nc3cc(F)ccc3F)o2)cc1,nt,10µM*,-7%
C[N+](C)([O-])Cc1cc(-c2ccccc2)ccc1O,nt,-5%,-1%
C/C(=N/NC(=O)c1ccc(Cl)s1)c1ccc(NC(=O)COc2ccc(Cl)cc2)cc1,-5%,20µM*,-5%
Cc1ccc(C(=O)NCC(=O)OCC(=O)c2ccc(C)c([N+](=O)[O-])c2)cc1,2%,13µM*,16µM*
CCOC(=O)N=Nc1c2ccccc2c2nc3no[nH]c3nc12,1.6µM*,nt,nt
C[C@H]1CN(CCO)CCN1c1ccccc1,nt,?,2%
CN(C(=O)COC(=O)CNC(=O)c1sc2ccccc2c1Cl)c1ccccc1,4%,7.9µM*,8.9µM*
CCc1ccccc1NC(=O)C1CCN(c2nn3c(=O)cc(C)nc3s2)CC1,nt,-1%,-5%
Cc1ccc(N/N=C(\Cc2nc3ccccc3[nH]2)c2ccccc2)cc1,1%,25µM*,-3%
NC(=O)C1O[C@@H](O)[C@H](O)[C@@H](O)[C@H]1O (stereo not given in full),2%,nt,nt
CCN1CCN(C(=S)c2ccc(Cl)cc2)CC1,4µM*,-1%,-5%
COc1ccc(C2c3c(ccc4ccccc34)Oc3ncn4nc(CO/N=C/c5ccccc5)nc4c32)cc1 (stereo not given),2%,3.2µM*,5%
C/C(=N/NC(=O)c1cccs1)c1ccc(NC(=O)COc2ccc(Cl)cc2Cl)cc1,3%,?,-7%
O=S(=O)(c1ccc2[nH]c3c(c2c1)CCCCC3)N1CCN(c2cccc(Cl)c2)CC1,nt,7.9µM*,-1%
c1ccc(N/N=C(\Cc2nc3ccccc3[nH]2)c2ccccc2)cc1,-4%,-28%,-16%
Cc1nc(/N=C(\N)NC(=O)N2c3ccccc3Sc3ccccc32)nc2ccccc12,-3%,7.9µM*,-4%
NS(=O)(=O)c1ccc(NC(=O)COC(=O)C2CCCCC2)cc1,5%,nt,nt
O=C(c1cc(C(=O)NCc2ccc(Cl)cc2)c(=O)n(Cc2ccc(Cl)cc2)c1)c1cc(F)ccc1O,-2%,16µM*,-4%
O=C(c1ccccc1)C1C(c2ccccc2)C1[N+](=O)[O-] (stereo not given),1%,nt,nt
Cc1ccc(C(=O)NCC(=O)OCC(=O)NCC(F)(F)F)cc1,-3%,nt,nt
COC(=O)c1c(NC(=O)C2SC(=NC3CCCCC3)C(C(N)=O)=C2N)sc2c1CCCC2 (stereo not given),-1%,7.9µM*,-3%
Cc1ccc(OC/C(O)=C(\C#N)c2nc3ccccc3s2)cc1,10%,20µM*,-3%
SMILES,Giardia FBPA inh,Cruzain noTriton,Cruzain inh Det
Cc1ccc(NC(=O)Cn2c(-c3ccc4c(c3)OCO4)cn(-c3ccccc3)c2=O)cc1,nt,?,-6%
O=C(Cn1c(=O)oc2cc(S(=O)(=O)N3CCCCC3)ccc21)Nc1cccc(Cl)c1,nt,?,-5%
O=c1c(CCc2ccccc2)nc2cncnc2n1Cc1ccccc1,-2%,3.2µM*,3%
CCCN(CCC)CCCNC(=O)c1cc2cc3ccc(OC)cc3nc2o1,-2%,?,25µM*
O=C(Nc1ccccc1N1CCN(c2ccccc2)CC1)C12CC3CC(CC(C3)C1)C2,-2%,25µM*,5%
COC(=O)C(C(C)=O)C1=C/C(=N\S(=O)(=O)c2ccc(C)cc2)c2ccccc2C1=O (stereo not given),13µM*,4%,-12%
CCC(=O)Nc1ccc(/C(C)=N\NC(=O)c2ccc(C)s2)cc1,7%,-6%,-6%
O=S1(=O)C2CC3C=CC2(O3)C(O)C(Cc2ccccc2)N1Cc1cccc(C(F)(F)F)c1 (stereo not given),-7%,nt,nt
COc1ccc2c(c1)c1c(c(=O)n(-c3ccccc3C)c(=O)n1CC(=O)NCc1ccc(C)cc1)n2C,nt,?,-5%
c1nc2nc(Nc3ccc(N4CCOCC4)cc3)nc(NC3CCCCC3)c2[nH]1,-6%,nt,nt
CC1(C)S[C@@H]2[C@H](C(=O)O)N=C(Cc3ccccc3)N2[C@H]1C(=O)O,nt,11%,2%
CCOC(=O)C1=C(CSc2nc(CC)c(C)cc2C#N)OC(N)=C(C#N)C1c1ccccc1 (stereo not given),-14%,-18%,-6%
COc1cccc(CNC(=O)CN2C(=O)N(c3c(C)cccc3C)S(=O)(=O)c3ccccc32)c1OC,nt,?,-3%
